PubChem BioAssay (NCATS)
Records with an inconclusive call do not appear. Active and inactive are the calls of the source. The call rests on the fitted dose curve; in most records, active means well fitted curve in the direction sought with a large enough effect; inconclusive means small, poorly fitted or top-dose-only effect, or another doubt; inactive means no such curve, though single readings can be large; an effect the other way counts as inactive or inconclusive.

Columns and labels:
[1] = qHTS of pediatric cancer cell lines to identify multiple opportunities for drug repurposing: Primary screen for SJ-GBM2 cells (AID 1347091);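 further: plate controls were DMSO neutral control for no effect and bortezomib for full effect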
Method in brief: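 Viability measured as metabolically active cells via CellTiter-Glo luminescence following 48 hours of compound exposure, 11-point dilutions in confirmatory testing. 500-1,000 cells/well plated 5 hours before dosing; controls were DMSO and 2.3 µM bortezomib.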

[2] = qHTS of pediatric cancer cell lines to identify multiple opportunities for drug repurposing: Primary screen for A673 cells (AID 1347092); further: on the % scale 0 is the no-effect control and ±100 the full control effect; nearly all actives have a fitted effect of over 45% in size
Method in brief: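 48 h compound exposure, A673, 500-1,000 cells/well, 37 degrees C/5% CO2. MIPE: 11-point, 0.78 nM-46 µM; NPC: 8-point, 0.59 nM-46 µM (final). Readout CellTiter-Glo luminescence after 15 min RT.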

[3] = qHTS of pediatric cancer cell lines to identify multiple opportunities for drug repurposing: Primary screen for SK-N-MC cells (AID 1347093);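 further: series mostly up to about 46 µM; plate controls were DMSO neutral control for no effect and bortezomib for full effect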
Method in brief: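 Metabolically active cells were quantified by ATP-dependent luminescence (CellTiter-Glo, 15 min at room temperature) following 48 h treatment. Cells had been plated at 500-1,000 per well and settled for 5 h beforehand.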

[4] = qHTS of pediatric cancer cell lines to identify multiple opportunities for drug repurposing: Primary screen for BT-37 cells (AID 1347094);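 further: series mostly up to about 57 µM; plate controls were DMSO for no effect and bortezomib for full effect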
Method in brief: (§1)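 Cells seeded at 500-1,000 cells/well in growth media, rested 5 hours at 37 degrees C, 5% CO2, then dosed; MIPE compounds at 11-point (from 0.78 nM) and NPC at 8-point (from 0.59 nM) final concentrations. Viability by CellTiter-Glo luminescence after 48 hours.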

[5] = qHTS of pediatric cancer cell lines to identify multiple opportunities for drug repurposing: Primary screen for NB-EBc1 cells (AID 1347095);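 further: plate controls were DMSO neutral control for no effect and bortezomib for full effect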
Method in brief: as §1

[6] = qHTS of pediatric cancer cell lines to identify multiple opportunities for drug repurposing: Primary screen for U-2 OS cells (AID 1347096);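 further: plate controls were DMSO wells for no effect and bortezomib positive control wells for full effect; nearly all actives have a fitted effect of over 50% in size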
Method in brief: (§2)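 Viability after 48 h compound treatment at 37C, 500-1,000 cells/well, read as ATP luminescence with CellTiter-Glo. Primary screens used 11-point (MIPE, 0.78 nM-46 µM) or 8-point (NPC, 0.59 nM-46 µM) final concentrations; follow-up screens used 11-point dilutions.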

[7] = qHTS of pediatric cancer cell lines to identify multiple opportunities for drug repurposing: Primary screen for SK-N-SH cells (AID 1347098);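 further: DMSO served as neutral control and bortezomib at 2.3 µM as positive control; on the % scale 0 is the no-effect control and ±100 the full control effect; nearly all actives have a fitted effect of over 65% in size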
Method in brief: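 Cells (500-1,000/well) rested 5 h, then received compounds for 48 h; metabolically active cells were measured by CellTiter-Glo luminescence. Final concentrations spanned up to 46 µM (MIPE, 11-point) or 0.59 nM-46 µM (NPC, 8-point) in primary screens, 11-point in follow-ups.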

[8] = qHTS of pediatric cancer cell lines to identify multiple opportunities for drug repurposing: Primary screen for NB1643 cells (AID 1347099);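 further: plate controls were DMSO neutral control for no effect and bortezomib positive control for full effect; nearly all actives have a fitted effect of over 50% in size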
Method in brief: as §1

[9] = qHTS of pediatric cancer cell lines to identify multiple opportunities for drug repurposing: Primary screen for LAN-5 cells (AID 1347100);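 further: plate controls were DMSO neutral control for no effect and bortezomib positive control for full effect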
Method in brief: as §2

[10] = qHTS of pediatric cancer cell lines to identify multiple opportunities for drug repurposing: Primary screen for Saos-2 cells (AID 1347097); further: on the % scale 0 is the no-effect control and ±100 the full control effect; nearly all actives have a fitted effect of over 40% in size
Method in brief: as §1

CC(C)(C)c1nnc(NS(=O)(=O)c2ccc(N)cc2)s1
inactive: Potency [1] | Potency [2] | Potency [3] | Potency [4] | Potency [5] | Potency [6] | Potency [7] | Potency [8] | Potency [9]

Nc1ccc(C(=O)O)c(O)c1
inactive: Potency [1] | Potency [2] | Potency [3] | Potency [4] | Potency [6] | Potency [10] | Potency [7] | Potency [8] | Potency [9]

CCCCCCCCCCCCCCCCCC(=O)O
inactive: Potency [1] | Potency [2] | Potency [3] | Potency [4] | Potency [5] | Potency [6] | Potency [10] | Potency [7] | Potency [8] | Potency [9]

CC(N)C(=O)OC(C)(C)Cc1ccc(Cl)cc1 (centres undefined)
inactive: Potency [1] | Potency [2] | Potency [3] | Potency [4] | Potency [5] | Potency [6] | Potency [10] | Potency [7] | Potency [8] | Potency [9]

CO[C@@]1(NC(=O)Cc2cccs2)C(=O)N2C(C(=O)O)=C(COC(N)=O)CS[C@@H]21
inactive: Potency [1] | Potency [2] | Potency [3] | Potency [4] | Potency [5] | Potency [6] | Potency [10] | Potency [7] | Potency [8] | Potency [9]

O=C(Nc1ccc(C(=O)O)c(O)c1)c1ccccc1
inactive: Potency [1] | Potency [2] | Potency [3] | Potency [4] | Potency [5] | Potency [6] | Potency [10] | Potency [7] | Potency [8] | Potency [9]

CN(C)[C@@H]1C(=O)C(C(=O)NCN2CCCC2)=C(O)[C@@]2(O)C(=O)C3=C(O)c4c(O)cccc4[C@@](C)(O)C3C[C@@H]12 (some centres undefined)
inactive: Potency [1] | Potency [2] | Potency [3] | Potency [4] | Potency [5] | Potency [6] | Potency [10] | Potency [7] | Potency [8] | Potency [9]

O=C(/C=C/c1ccccc1)NCCO
inactive: Potency [1] | Potency [2] | Potency [3] | Potency [4] | Potency [5] | Potency [6] | Potency [10] | Potency [7] | Potency [8] | Potency [9]

Nc1ccc(O)c(C(=O)O)c1
inactive: Potency [1] | Potency [2] | Potency [3] | Potency [4] | Potency [6] | Potency [10] | Potency [7] | Potency [8] | Potency [9]

CCCCCCCCCCCCOCCO
inactive: Potency [1] | Potency [2] | Potency [3] | Potency [4] | Potency [5] | Potency [6] | Potency [10] | Potency [7] | Potency [8] | Potency [9]

C/C(=N\O)c1ccc(OCC(=O)N2CCCCC2)cc1
inactive: Potency [1] | Potency [2] | Potency [3] | Potency [4] | Potency [6] | Potency [10] | Potency [7] | Potency [8] | Potency [9]

COc1ccnc2c1CCCCC2S(=O)c1nc2ccccc2[nH]1 (centres undefined)
inactive: Potency [1] | Potency [2] | Potency [3] | Potency [4] | Potency [5] | Potency [6] | Potency [10] | Potency [7] | Potency [8] | Potency [9]

O=C(O)Cc1cccc(-c2cc(CCCCCCc3ccc(O[C@H]4O[C@H](CO)[C@@H](O)[C@H](O)[C@@H]4O)c(-c4cccc(CC(=O)O)c4)c3)ccc2O[C@H]2O[C@H](CO)[C@@H](O)[C@H](O)[C@@H]2O)c1
inactive: activity change, negative = cytotoxic [1] 18.6% [at 0.597 µM] | activity change, negative = cytotoxic [2] 10.8% [at 0.597 µM] | activity change, negative = cytotoxic [3] -8.23% [at 0.597 µM] | activity change, negative = cytotoxic [4] 12.8% [at 0.745 µM] | activity change, negative = cytotoxic [6] 2.96% [at 0.597 µM] | activity change, negative = cytotoxic [10] 9.71% [at 0.597 µM] | activity change, negative = cytotoxic [7] -3.64% [at 0.741 µM] | activity change, negative = cytotoxic [8] 1.92% [at 0.597 µM] | activity change, negative = cytotoxic [9] 9.16% [at 0.597 µM]

O=C(O)/C=C\C(=O)O
inactive: Potency [1] | Potency [2] | Potency [3] | Potency [4] | Potency [5] | Potency [6] | Potency [10] | Potency [7] | Potency [8] | Potency [9]

COc1ccc(-c2cc(=S)ss2)cc1
inactive: Potency [1] | Potency [2] | Potency [3] | Potency [4] | Potency [6] | Potency [10] | Potency [7] | Potency [8] | Potency [9]

CN1CC(=O)N/C1=N/C(=O)Nc1cccc(Cl)c1
inactive: Potency [1] | Potency [2] | Potency [3] | Potency [4] | Potency [5] | Potency [6] | Potency [10] | Potency [7] | Potency [8] | Potency [9]

O=C(CCN1CCN(CCO)CC1)N1c2ccccc2Sc2ccc(C(F)(F)F)cc21
inactive: Potency [1] | Potency [2] | Potency [3] | Potency [4] | Potency [5] | Potency [6] | Potency [10] | Potency [7] | Potency [8] | Potency [9]
